Screening results deposited in PubChem by National Center for Advancing Translational Sciences (NCATS).
A selection: hits, their analogues and other compounds. The true share with any hit is near 2.8%.
Pol iota inh = qHTS for Inhibitors of Polymerase Iota; Pol iota fluorescent replication assay, 10 min; hit rate 1% among 390,000; DNA polymerase iota (Homo sapiens), Q9UNA4; Potency, µM (top dose mostly 115 µM), usual class: inhibitors
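Pol iota at 10 nM preincubated 15 min with compounds at room temperature; reaction started with fluorescent substrate, 50 nM final. Fluorescence read kinetically at 0 and 10 min; buffer-only wells as negative control.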
POLH inh = qHTS for Inhibitors of Polymerase Eta | DNA polymerase eta (Homo sapiens), Q9Y253 | recombinant Pol eta, fluorescent DNA replication assay | Potency, µM (highest dose often 114 µM), actives largely listed as inhibitors | hit rate 1.2% among 390,000 | AID 588591, 2011
Target sequence (Q9Y253 whole entry, looked up): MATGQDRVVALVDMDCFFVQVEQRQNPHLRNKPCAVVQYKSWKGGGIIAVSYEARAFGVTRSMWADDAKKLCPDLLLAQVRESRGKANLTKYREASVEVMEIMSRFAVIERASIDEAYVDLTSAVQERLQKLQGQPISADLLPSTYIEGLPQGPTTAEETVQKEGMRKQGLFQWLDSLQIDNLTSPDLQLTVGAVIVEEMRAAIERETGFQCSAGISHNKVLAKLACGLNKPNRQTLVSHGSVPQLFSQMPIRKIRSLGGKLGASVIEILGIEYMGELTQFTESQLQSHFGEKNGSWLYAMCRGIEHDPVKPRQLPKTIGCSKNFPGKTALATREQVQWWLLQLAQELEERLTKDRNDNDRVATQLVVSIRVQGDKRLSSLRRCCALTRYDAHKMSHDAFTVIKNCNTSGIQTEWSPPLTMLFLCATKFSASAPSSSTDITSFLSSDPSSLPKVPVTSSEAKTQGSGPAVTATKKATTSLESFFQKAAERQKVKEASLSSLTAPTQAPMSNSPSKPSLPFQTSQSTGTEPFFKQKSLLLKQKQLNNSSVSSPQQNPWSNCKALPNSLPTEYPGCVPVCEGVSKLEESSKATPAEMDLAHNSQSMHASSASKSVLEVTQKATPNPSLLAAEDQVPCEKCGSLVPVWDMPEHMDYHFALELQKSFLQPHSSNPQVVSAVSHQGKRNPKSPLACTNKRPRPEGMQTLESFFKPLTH
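Pol eta at 10 nM preincubated with compounds 15 min at room temperature; reaction started with fluorescent substrate (50 nM final) and read kinetically at 0 and 10 min.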
POLB inh = qHTS Assay for Inhibitors of DNA Polymerase Beta | P06746 | AID 485314, 2010 | hit rate 1.3% among 340,000 | Pol beta primer extension/strand displacement, fluorescence kinetic | Potency, µM (doses to about 114 µM), usual class: inhibitors
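10 nM enzyme + cpd, 15 min RT; start with substrate 50 nM final; read 0 min and after 10 min RT. Corrected, normalized data; 4-parameter Hill curve fit.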
WRN helicase inh-1 = qHTS for Inhibitors of WRN Helicase; WRN helicase unwinding, fluorescent forked duplex, kinetic; Potency, µM (top dose mostly 114 µM), hits mostly inhibitors; hit rate 0.46% among 360,000; further: nearly all actives have a fitted effect of over 55% in size
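Enzyme (20 nM final) and test compound sit together 15 min at room temperature before substrate addition. Substrate is a single-forked duplex oligonucleotide (100 nM) labelled with fluorophore and quencher, with 2 mM ATP; helicase unwinding raises red fluorescence, read kinetically.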
Pol kappa inh = qHTS for Inhibitors of Polymerase Kappa | DNA polymerase kappa (Homo sapiens), Q9UBT6 | purified Pol kappa, fluorescent DNA synthesis assay, 10 min | Potency, µM (doses to about 107 µM), usual class: inhibitors | hit rate 0.53% among 400,000
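Enzyme at 10 nM met test compounds for 15 min at room temperature. Substrate addition (50 nM final) began the reaction, which was monitored by fluorescence at 0 and 10 min.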
PI5P4Ka inh = qHTS for Inhibitors of phosphatidylinositol 5-phosphate 4-kinase (PI5P4K). Phosphatidylinositol 5-phosphate 4-kinase type-2 alpha (Homo sapiens), P48426. max response, %. PI5P4Kalpha enzyme, ADP-Glo luminescence, 60 min; stronger effect = lower value. hit rate 1.2% among 330,000; active means max response of -50% or lower; inconclusive means between -30% and -50%; inactive means -30% or higher; further: value at the top dose of about 77 µM
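qHTS, 1536-well: enzyme/substrate mix, compound by pin tool, 5 microM ATP final; RT 60 min; ADP-Glo reagents 1 (45 min) then 2 (30 min); luminescence.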
WRN helicase inh-2 = qHTS for Inhibitors of WRN Helicase: Confirmatory Assay for Cherry-picked Compounds; Potency, µM (highest dose often 57.1 µM), actives largely listed as inhibitors; hit rate 63% among 610; WRN helicase DNA unwinding, fluorescence kinetic; shares compounds with WRN helicase inh-1; further: nearly all actives have a fitted effect of over 65% in size
TO DNA binding = qHTS for Inhibitors of WRN Helicase: Thiazole Orange DNA Binding Counterscreen | thiazole orange DNA binding displacement, fluorescence | hit rate 10% among 610 | shares compounds with WRN helicase inh-1 | Potency, µM (top dose mostly 57.1 µM), most hits filed as inhibitors;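 further: drop in dye fluorescence marks compound binding to DNA; nearly all actives have a fitted effect of over 60% in size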
BLM counter = qHTS for Inhibitors of WRN Helicase: BLM Helicase Counterscreen for WRN Inhibitors | shares compounds with WRN helicase inh-1 | Recombinant BLM helicase DNA unwinding, red fluorescence | Potency, µM (doses to about 57.1 µM), most hits filed as inhibitors | hit rate 60% among 610 | AID 720503, 2013; further: nearly all actives have a fitted effect of over 60% in size
ADP-Glo counter = qHTS for Inhibitors of PI5P4K: ADP-Glo counter assay; shares compounds with PI5P4Ka inh; ADP-Glo detection counter-screen, luciferase luminescence, no enzyme; Potency, µM (titrated, usually from 76.9 µM), most hits filed as inhibitors; 1,100 tested, under 10 active
Each line names hits and unclear results; the compound was inactive in the other large screens (follow-up assays come after a bar, where shown). Unless noted, the call rests on the fitted dose curve; in most records, active means well fitted curve in the direction sought with a large enough effect; inconclusive means small, poorly fitted or top-dose-only effect, or another doubt; inactive means no such curve, though single readings can be large; an effect the other way counts as inactive or inconclusive.

N#CC1c2ccccc2-n2nncc2CN1Cc1cc(Cl)cc(Cl)c1 (stereo not given)	Pol iota inh inconclusive, PI5P4Ka inh -60 (no result: POLB inh) | ADP-Glo counter inactive
O=C(CCCN1CCC2(CC1)C(=O)N(Cc1cccc(F)c1)CN2c1ccccc1)c1ccc(F)cc1	none (no result: Pol iota inh, POLH inh, POLB inh, WRN helicase inh-1, PI5P4Ka inh)
COC(=O)[C@]1(C)CC[C@@]2(C)CC[C@@]3(C)C4=CC=C5C(=CC(=O)C(O)=C5C)[C@@]4(C)CC[C@@]3(C)C2C1 (stereo not given in full)	none (no result: Pol iota inh, POLH inh, POLB inh, WRN helicase inh-1, PI5P4Ka inh)
Cn1ncc2c(NCc3ccco3)ncnc21	Pol iota inh inconclusive (no result: POLH inh, POLB inh, WRN helicase inh-1, PI5P4Ka inh)
N#CC1=C(N)Oc2c(c(=O)sc3ccccc23)C1c1ccncc1 (stereo not given)	PI5P4Ka inh inconclusive
O=c1c2ccccc2nc(/C=C/c2cccnc2)n1Cc1ccccc1	Pol iota inh 2.8µM, POLH inh inconclusive, WRN helicase inh-1 32µM | WRN helicase inh-2 inactive | TO DNA binding inactive | BLM counter inactive
COc1ccc(C(=O)C2CCCN(Cc3ccon3)C2)c(OC)c1 (stereo not given)	Pol iota inh 89µM, POLH inh inconclusive, Pol kappa inh inconclusive, PI5P4Ka inh -84 | ADP-Glo counter inactive
O=C1NC(=O)C(=Cc2ccccc2OCCOc2ccc([N+](=O)[O-])cc2)C(=O)N1	Pol iota inh inconclusive, POLH inh inconclusive, WRN helicase inh-1 35µM, PI5P4Ka inh inconclusive | WRN helicase inh-2 inconclusive | TO DNA binding inactive | BLM counter inconclusive
CC(C)(C)n1cccc1/C=C1\C(=O)NC(=O)N(c2ccccc2)C1=O	Pol iota inh inconclusive
CC(c1nccs1)N(C)C(=O)c1cn(Cc2cccc3ccccc23)nn1 (stereo not given)	none
CC(N)[C@@H](O)c1ccccc1 (stereo not given in full)	none (no result: Pol iota inh, POLH inh, POLB inh, WRN helicase inh-1, PI5P4Ka inh)
C=CCc1cc(C=C2C(=O)N(C)C(=O)N(C)C2=O)cc(OCC)c1OCc1ccccc1	POLH inh inconclusive, WRN helicase inh-1 45µM, PI5P4Ka inh -55 | WRN helicase inh-2 inactive | TO DNA binding inactive | BLM counter inconclusive
CC(=O)CC(c1ccccc1)c1c(O)c2cc(O)ccc2oc1=O (stereo not given)	none (no result: Pol iota inh, POLH inh, POLB inh, WRN helicase inh-1, PI5P4Ka inh)
